# In the library only some 2.4% were active in any assay of this set; here they are far more common.
# Cruzain Triton: qHTS Assay for Promiscuous and Specific Inhibitors of Cruzain (with detergent). purified cruzain, Z-FR-AMC fluorescence, 0.01% Triton. Cruzipain (Trypanosoma cruzi), P25779. 0.43% of 200,000 active. Potency, µM, without a hit: max response, negative = inhibition, actives largely listed as inhibitors;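 also: plate controls were neutral wells for no effect and buffer without enzyme for full effect; nearly all actives have a fitted effect of over 40% in size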
# Target sequence (P25779 123-467 limits assumed): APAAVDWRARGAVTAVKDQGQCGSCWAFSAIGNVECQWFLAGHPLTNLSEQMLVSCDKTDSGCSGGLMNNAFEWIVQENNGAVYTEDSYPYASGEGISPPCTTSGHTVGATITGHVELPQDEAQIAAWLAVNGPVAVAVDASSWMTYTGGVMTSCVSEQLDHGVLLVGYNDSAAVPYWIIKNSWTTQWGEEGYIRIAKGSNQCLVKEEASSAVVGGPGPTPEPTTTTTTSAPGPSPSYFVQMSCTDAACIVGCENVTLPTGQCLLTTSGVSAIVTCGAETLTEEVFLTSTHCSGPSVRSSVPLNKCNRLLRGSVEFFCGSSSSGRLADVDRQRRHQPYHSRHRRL
#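 Purified cruzain (1.5 nM final) was preincubated with compounds for 15 min at room temperature in 100 mM sodium acetate pH 5.5, 5 mM DTT, 0.01% Triton X-100. Reaction started with 2 uM Z-FR-AMC; AMC fluorescence change over 60 s gave activity.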
# Cruzain inh noDet: qHTS Assay for Promiscuous and Specific Inhibitors of Cruzain (without detergent); Cruzipain (Trypanosoma cruzi), P25779; purified cruzain, Z-FR-AMC fluorescence, no detergent; Potency, µM, inactives show max response, negative = inhibition, hits mostly inhibitors; 2.3% of 200,000 active;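 also: plate controls were enzyme without inhibitor for no effect and buffer without enzyme for full effect; nearly all actives have a fitted effect of over 40% in size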
#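 Detergent-free condition (0.00005% Triton X-100) in acetate buffer pH 5.5 with DTT. 1.5 nM enzyme and compound were pre-mixed 15 min, then 2 uM Z-FR-AMC substrate added; reaction progress from fluorescence change between first and third reads (60 s).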
# An asterisk follows results filed as active; ? = inconclusive. Calls follow the shape of the dose curve; as a rule, active = well fitted curve in the direction sought with a large enough effect; inconclusive = small, poorly fitted or top-dose-only effect, or another doubt; inactive = no such curve, though single readings can be large; an effect the other way counts as inactive or inconclusive. Potency is read from the fitted curve at half-maximal effect.
SMILES,Cruzain Triton,Cruzain inh noDet
COc1ccc(/C=N/Nc2ccc([N+](=O)[O-])cc2S(=O)(=O)N2CCN(C)CC2)cc1,-4.3%,2.5%
Cc1cccc(N(C)C(=O)Cc2c(C(=O)O)[nH]c3ccccc23)c1,2.4%,-5.7%
COc1ccc(C2=NN(C(=O)CSc3nc4ccccc4s3)C(c3ccc(OC)cc3)C2)cc1 (configuration not stated),-2.8%,?
Cc1ccc(C)c(NC(=O)c2ccc3c(c2)CCCN3S(C)(=O)=O)c1,0.9%,5.2%
O=C(c1ccc2c(c1)N(Cc1ccc(Cl)cc1)C(=O)c1ccccc1S2(=O)=O)N1CCc2ccccc21,-1.0%,?
O=c1c2ccccc2c(-c2ccccc2)nn1-c1cc(Cl)ccc1[N+](=O)[O-],-0.9%,?
COc1ccc(C)cc1N(C(=O)c1ccccc1F)c1nc2ccccc2s1,-5.2%,1.58µM*
Cc1[nH]c2ccccc2c1/C=N/Nc1ccc([N+](=O)[O-])cc1S(=O)(=O)Nc1ccc(Cl)cc1,4.5%,5.01µM*
c1ccc(Nc2ncnc3sc4c(c23)CCC4)cc1,-5.2%,-6.9%
CC1CCN(c2nn3c(=O)c(C(=O)NCCCOC(C)C)cnc3s2)CC1,2.3%,5.1%
Cc1ccc(C)c(-c2ccc(=O)n(C(C)C(=O)Nc3ccccc3C(F)(F)F)n2)c1 (configuration not stated),-7.4%,?
COc1ccc(/C=C/C(=O)Nc2sc(Cc3ccccc3)c(C)c2C(N)=O)cc1,-11.4%,15.8µM*
CC(/C=N/NC(=S)Nc1cccc(S(=O)(=O)N(C)C)c1)c1ccccc1 (configuration not stated),-3.3%,-28.0%
CCN1C(=O)C(Cc2nc3ccccc3c(=O)n2-c2cccc(C)c2)c2ccccc21 (configuration not stated),-7.0%,2.4%
CC(=O)c1ccc2c(c1)C1C=CCC1C(c1ccncc1)N2 (configuration not stated),-10.4%,29.8%
CC(=O)Nc1ccc(-c2cc(-c3ccccc3)nc(-c3ccccc3)n2)cc1,-2.5%,?
CCc1ccccc1NC(=O)Cn1nc2c3cc(F)ccc3n(Cc3cccc(C)c3)cc-2c1=O,-2.6%,-3.7%
C(=N\Nc1nc2ccccc2s1)/c1ccc2c(c1)OCO2,-0.9%,-3.7%
CC(Cc1ccc(O)c(O)c1)(NN)C(=O)O (configuration not stated),3.7%,-3.4%
CCn1ccc2cc(S(=O)(=O)N3CCC(C(=O)NCCOC)CC3)ccc21,-1.1%,-10.3%
Cc1nc(NC(=O)c2ccccc2)sc1-c1csc(Nc2cccc(F)c2)n1,4.7%,?
CCOc1ccc(/C=C2\SC(=S)N(Nc3ccccc3)C2=O)cc1OC,6.31µM*,?
O=C(NCCc1ccccc1)c1cnc2sc(N3CCCCCC3)nn2c1=O,-1.2%,-0.4%
O=C(Nc1cccc2ccccc12)c1nn(C23CC4CC(CC(C4)C2)C3)cc1Br,2.8%,10µM*
COc1ccc(CNC(=O)CSc2nc(-c3ccccc3)cc(-c3cccs3)c2C#N)cc1,3.6%,10µM*
SMILES,Cruzain Triton,Cruzain inh noDet
O=C(NCc1cccnc1)[C@@H]1[C@@H](C(=O)O)[C@H]2CC[C@@H]1O2,1.5%,-7.6%
CC(C)n1c(=N)c(C(=O)NCc2cccnc2)cc2c(=O)n3ccccc3nc21,-3.7%,11.7%
O=C(Nc1ccc(-c2noc(-c3ccccc3F)n2)cc1)c1cccs1,0.5%,20µM*
CCS(=O)(=O)c1oc(-c2ccc(F)cc2)nc1S(=O)(=O)c1ccccc1,-6.5%,-11.6%
COc1ccc(N2CC(NC(=O)C(=O)c3c(C)[nH]c4ccccc34)CC2=O)cc1 (configuration not stated),-6.7%,-0.9%
CCCOc1ccc(-c2nc(SCC(=O)c3ccc(Cl)cc3)n[nH]2)cc1,1.3%,10µM*
COc1ccc(S(=O)(=O)Nc2ccc(-c3cn4ccsc4n3)cc2)cc1C,-3.3%,?
CSc1nn(Cc2cccc(Cl)c2)c(N(C(C)=O)C(C)=O)c1S(=O)(=O)c1ccccc1,-5.9%,10.3%
Cc1c(Cl)cccc1NC(=O)CCS(=O)(=O)c1ccc(Br)s1,-2.6%,7.5%
CCn1c(CCNC(=O)c2ccc(F)cc2)nc2ccccc21,22.4µM*,2.51µM*
Cc1ccc(-c2nn(-c3cc(Cl)ccc3[N+](=O)[O-])c(=O)c3ccccc23)cc1C,0.0%,12.6µM*
Cc1cc([P+](=O)O)c(C)n1-c1ccc(Br)cc1,3.5%,20µM*
CC(C)COc1ccc(C(=O)Nc2cc3nn(-c4ccccc4)nc3cc2Cl)cc1,0.5%,-5.3%
CC[C@H]1C2=C3C(CC[C@H]4C(OCc5ccc(F)cc5C(F)(F)F)OC[C@](C)([C@@H]34)N(C(=O)OC(C)(C)C)C2)C(COC(C)=O)C1COC(C)=O (some centres not stated),-4.9%,?
CC1=C(C(=O)Nc2ccccc2)C(c2cc(Br)ccc2F)n2ncc(C(=O)Nc3ccccc3)c2N1 (configuration not stated),-4.4%,20µM*
O=C(COc1ccccc1)Nc1ccc([N+](=O)[O-])cc1,-0.1%,-6.0%
O=C(O)C(Cc1ccccc1)Cc1ccccc1,-1.1%,2.9%
Cc1cc(Br)ccc1NC(=O)CCS(=O)(=O)c1cccc2nsnc12,4.8%,-9.6%
COc1c(OC(C)=O)ccc(/C=C/c2ccc3cccc(OCc4ccccc4)c3n2)c1[N+](=O)[O-],-2.1%,10µM*
O=C(CN1CCCN(Cc2cccc(F)c2)S1(=O)=O)Nc1ccc2c(c1)OCCO2,-2.6%,-2.2%
Cc1oc(-c2ccc(C(=O)NC(C)c3ccccc3)cc2)nc1CS(=O)(=O)c1ccccc1 (configuration not stated),-4.0%,1.0%
C(=C\c1ccccc1)/C=N/Nc1nc2ccccc2s1,-9.0%,?
CCC(C)(C)C(=O)O[C@@H]1C[C@H](C)C=C2C=C[C@H](C)[C@@H](CC[C@H]3C[C@@H](O)CC(=O)O3)[C@H]21,-10.6%,?
CC(C)OC(=O)CC(=O)CSc1nc(-c2ccc(F)cc2)cc(-c2ccccc2)c1C#N,-4.6%,-5.7%
Fc1ccc(Br)cc1C1C=C(c2ccc(Br)cc2)Nc2nnnn21 (configuration not stated),-2.6%,1.8%
SMILES,Cruzain Triton,Cruzain inh noDet
O=C(CCCSc1nc2ccccc2[nH]1)Nc1nnc(-c2ccccc2)o1,1.6%,-0.9%
Cc1cc(C(=O)CSc2nc(N)cc(=O)[nH]2)c(C)n1CCc1ccc(F)cc1,1.0%,25.1µM*
COc1cccc(-c2nn(-c3ccccc3)cc2/C=C\C(=O)c2cccs2)c1,3.2%,12.6µM*
O=C(/C=C/c1ccco1)NC(=S)Nc1cccc([N+](=O)[O-])c1,-16.5%,31.6µM*
c1ccc2[nH]c(CSc3nnc(-c4ccncc4)o3)nc2c1,-20.0%,12.6µM*
COc1ccc(NS(=O)(=O)c2cc(NC(=O)c3ccco3)ccc2N2CCCC2)cc1,-6.4%,?
COC(=O)N[C@H](C[N+](=O)[O-])C(C)(C)C,-4.4%,3.3%
N[C@](CC1c2ccccc2Oc2ccccc21)(C(=O)O)[C@@H]1C[C@@H]1C(=O)O,-6.0%,-2.9%
O=c1c2cnn(-c3ccc(F)cc3)c2ncn1Cc1ccccc1Cl,-1.4%,3.7%
Cc1ccc(C(=O)/C=C/c2cn(CC(O)CN3CCc4ccccc43)c3ccccc23)cc1 (configuration not stated),-4.2%,10µM*
CCCCc1cc(=O)oc2cc(C)c3c(C(C)(C)C)coc3c12,3.4%,-10.7%
CCOc1ccccc1NC(=S)NC(=O)CCCOc1ccc(Cl)cc1Cl,-2.4%,20µM*
O=c1oc2cc(OCc3c(F)cccc3Cl)ccc2cc1-c1ccccn1,-0.4%,22.7%

# Bioassay records (PubChem)
